The results in this text go back to PubChem BioAssay AID488862 (Broad Institute, 2010).

The campaign covered roughly 340,000 compounds. About 1,200 (0.35%) were called active. The sample holds actives, similar compounds and a random draw of the others, so the mix is not that of the screen. Unmarked numbers belong to inactive results. Cut-off read from the data, not from the text of the source: active = inhibition above about 52%; inactive = the rest.

This test can be described thus: inhibition of PrP 5' UTR reporter expression (AID 488862). Note: 0 = median of the neutral control wells. Particulars: cell-based PrP 5' UTR mRNA reporter, plate reader; stronger effect = higher value; concentration not given here.
Turning to `COC(=O)c1cc(S(=O)(=O)NC2CCN(Cc3ccccc3)CC2)cn1C`, the inhibition (commonly the change of the read-out against control, counted positive when it falls) was -8.61%.

`C/C(=N\Nc1nncc2ccccc12)c1ccc(Cl)c([N+](=O)[O-])c1`: the inhibition is -45.7%.

Take `CCOC(=O)c1c(/N=C/c2cc(C)ccc2O)sc2c1CCC2`: the inhibition was -12.5%.

Regarding `COc1ccc(S(=O)(=O)Nc2ccc3oc(C)c(C(C)=O)c3c2)cc1`, the inhibition was -20.1%.

Consider `O=C(NNC(=O)c1ccccc1O)c1ccccc1O`, for which the inhibition was 58.9% (active).

On to `O=C(Nc1ccc(Br)cn1)C1CCN(S(=O)(=O)c2cccs2)CC1`, for which the inhibition was -7.76%.

For `O=C(COc1cc(Cl)c(Cl)cc1Cl)NCCc1ccccn1`, the inhibition was -11.6%.

For `COc1cccc2c1OCC1COc3c(c(=O)n(C)c(=O)n3C)C21` (stereo unspecified), the inhibition is -23.4%.

With `COc1ccccc1-c1nnc2n1N=C(c1ccc(OC(F)F)c(OCC3CC3)c1)CS2`, the inhibition was -3.8%.

On to `Cc1ccc(/C=N/NC(=O)COc2ccccc2-c2ccccc2)cc1`, for which the inhibition was 70% (active).

Consider `Cn1c(SCC(=O)NC2CCCCC2)nnc1-c1cc2ccccc2o1`, for which the inhibition was -18.5%.

Regarding `O=C(Nc1ccc(N2CCN(C(=O)C3CC3)CC2)cc1)c1cccs1`, the inhibition was -16.9%.

Regarding `CN(CCO)c1ccc(/C=N/Nc2nncc3ccccc23)cc1`, the inhibition was 79.8% (active).

Regarding `Cc1cc(O)c(C(=O)/C=C/c2c(F)c(F)c(F)c(F)c2F)c(=O)o1`, the inhibition is 8.81%.

As to `O=C(CN1C2CCC1CC(NC(=O)C1CC1)C2)NCc1ccccc1` (stereo unspecified), the inhibition is -21.6%.

As for `COc1cccc(NC(=O)N2CCCC2C(=O)NC2CCCCC2)c1` (stereo unspecified), the inhibition is -31.7%.

As to `Cc1nc2c(-c3ccc(F)cc3)c(C)nn2c(C)c1CCC(=O)N1CCN(c2ccccn2)CC1`, the inhibition was 4.39%.

Regarding `O=C(Nc1ccc2c(c1)OCCO2)c1ccoc1`, the inhibition is -45.1%.

On to `O=C(c1cc2ccccc2o1)N1CCN(Cc2ccccc2)CC1`, for which the inhibition is -15%.

Take `CN(NC(=O)c1ccccc1F)c1nc(C(F)(F)F)nc2ccccc12`: the inhibition is 61.9% (active).

With `CCOc1ccc(N/C=C/C(=O)c2ccccc2)cc1`, the inhibition was -1.68%.

Turning to `O=C(COC(=O)C1CCCCC1)Nc1ccc([N+](=O)[O-])cc1`, the inhibition is 5.99%.

On to `CN(C)CCN(C(=O)C1CCCCC1)c1nc2cc3c(cc2s1)OCO3`, for which the inhibition was -8.29%.

With `COc1ccccc1N1CCN(C(=O)c2ccc(Cl)c(S(=O)(=O)N3CCCC3)c2)CC1`, the inhibition was -12.2%.

As for `COCCNc1cc(-c2ccccc2)nc2cc(-c3cccc(F)c3)nn12`, the inhibition was 59.6% (active).

`COc1ccc2oc(C(=O)OCC(=O)N(CC(C)C)c3c(N)n(Cc4ccccc4)c(=O)[nH]c3=O)c(C)c2c1`: the inhibition was 4.93%.

As to `COc1ccc(C23NCCN2C(=O)c2ccccc23)cc1` (stereo unspecified), the inhibition was -5.86%.

On to `COc1ccc(C(=O)N[C@H](C(=O)NCc2ccccc2)C(C)C)cc1`, for which the inhibition was -2.13%.

Turning to `CCCCNS(=O)(=O)CCNCc1ccccc1OC`, the inhibition was 60.7% (active).

With `CC1CCCN(C(=O)CN2C(=O)c3ccccc3S2(=O)=O)C1` (stereo unspecified), the inhibition is -26.3%.

For the molecule `CC(=NCc1ccco1)c1c(C(F)(F)F)[nH]n(-c2nc3ccccc3s2)c1=O`, the inhibition was 0.0675%.

With `Cc1ccc(-c2cc(N)on2)cc1`, the inhibition is -33%.

Regarding `Cc1cc(NC(=O)/C=C/C(=O)N(CC(=O)NC2CCCC2)c2ccc(F)cc2)no1`, the inhibition was 53.2% (active).

Turning to `COc1ccc(OC)c(-c2csc(-c3cccs3)n2)c1`, the inhibition is 4.49%.

On to `COc1cccc(-n2c(=S)[nH]c3c(oc4ccccc43)c2=O)c1`, for which the inhibition was -5.49%.

For the molecule `CC1O[C@@H](OC2C(O)C(C)O[C@H](OC(=O)[C@]34CCC(C)(C)C[C@H]3C3=CCC5[C@@]6(C)CC(O)C(O[C@@H]7OC(CO)C(O)[C@@H](O)[C@@H]7O)[C@@](C)(C(=O)O)C6CC[C@@]5(C)[C@]3(CO)CC4)C2O[C@H]2OC(C)[C@@H](O[C@@H]3OCC(O[C@@H]4OC(CO)C(O)[C@H](O)C4O)[C@@H](O)[C@@H]3O)[C@H](O)C2O)C(O)C(O)C1O` (stereo partly specified), the inhibition is -19.6%.

With `O=c1oc2ccccc2cc1-c1cn(-c2ccccc2)c(=S)[nH]1`, the inhibition is 65.9% (active).

`CCOc1cc(NS(=O)(=O)c2ccc(OC)cc2)c(OCC)cc1NC(C)=O`: the inhibition is 64.1% (active).

On to `O=C(c1cccs1)n1nc(NCc2ccccc2)nc1NCc1ccccc1`, for which the inhibition was -11.8%.

Regarding `CCOC(=O)c1c(C)n(C)c2ccc(OC)c(NC(=O)CN3CCC4(CC3)OCCO4)c12`, the inhibition is -19%.

With `Cc1ccc(C(=O)N/C(=C\c2ccc(F)cc2)C(=O)NCCN2CCOCC2)cc1`, the inhibition was -18.5%.

Take `CCN1CCN(c2nc(Nc3cc(OC)ccc3OC)nc(Nc3cc(OC)ccc3OC)n2)CC1`: the inhibition was -23.7%.

With `COc1ccc(C(=O)COC(=O)C(O)c2ccccc2)c(OC)c1` (stereo unspecified), the inhibition is -34.1%.

`CC(C)(C)c1ccc(/C=C2\SC(=O)N=C2N)cc1`: the inhibition is 36.2%.

With `Cc1cc(NC(=O)/C=C/C(=O)N(c2ccccc2C)C(C(=O)NC2CCCC2)c2ccc(F)cc2)no1` (stereo unspecified), the inhibition is -18%.

On to `O=C(Nc1ccc2c(c1)OCO2)C1CC1(Cl)Cl` (stereo unspecified), for which the inhibition was -8.25%.

On to `COc1ccccc1N1CCN(C(=O)c2cc(=O)c3cc(C)cc(C)c3o2)CC1`, for which the inhibition was 72.6% (active).

Regarding `O=C(O)c1cccnc1NC1CCCC1`, the inhibition was -17.1%.

Turning to `Cc1nn2cc(-c3ccc(Cl)cc3)cnc2c1Br`, the inhibition is -42%.

In the case of `Cc1cc(C)nc(/N=C2\NC(=O)CC(C(=O)O)N2c2ccc(Cl)cc2Cl)n1` (stereo unspecified), the inhibition was -13.6%.

Turning to `Cc1noc(C)c1COC(=O)Cn1c(C)nc2ccccc21`, the inhibition was -15.5%.

On to `CC(C)C(NC(=O)OCc1ccccc1)C(=O)OCC(=O)N1C(C)CCCC1C` (stereo unspecified), for which the inhibition is -20.8%.

For the molecule `CC(=NCc1ccc2c(c1)OCO2)C1=C(O)c2ccccc2C1=O`, the inhibition is 1.49%.

Take `CCCc1ccc(OCC(O)CN2CCN(CCO)CC2)cc1` (stereo unspecified): the inhibition is -4.25%.

With `CN(C)C(=S)N=c1ssc(=S)n1Cc1ccco1`, the inhibition is 13.6%.

`CCOC(=O)c1cnc(-n2nc(C)cc2C)nc1NNc1cc(C)nc(-c2ccccc2)n1`: the inhibition was 33.9%.

Turning to `CCCCn1c(N)c(N(CC(C)C)C(=O)c2cnc(C)cn2)c(=O)[nH]c1=O`, the inhibition is -37.8%.

For the molecule `Cc1ccc(S(=O)(=O)N(C)CC(=O)N2CCc3ccccc32)cc1`, the inhibition is -9.45%.

For `CC[n+]1c(C)n(-c2ccccc2)c2ccc(NC(C)=O)cc21`, the inhibition was -45%.

For the molecule `COc1cc(SC)ccc1C(=O)N(Cc1ccccc1)c1ccccc1`, the inhibition is -4.63%.

In the case of `O=C(C1=C[C@H](c2coc3ccccc3c2=O)C[C@H](OCc2ccc(CO)cc2)O1)N1CCOCC1`, the inhibition is -9.97%.

For the molecule `Cc1cccc([C@H]2[C@@H]3C=CC[C@@H](C)[C@@H]3C(=O)N2Cc2ccccc2)c1`, the inhibition was -11.5%.

On to `COc1ccc(N(C(=O)c2ccc(C)cc2)S(=O)(=O)c2cccs2)cc1`, for which the inhibition was -6.19%.

Regarding `Cc1ccc2nc(-c3ccc(Br)cc3)cn2c1`, the inhibition is 71% (active).

Consider `Cc1ccsc1C(=O)OCC(=O)c1cc(C)n(CC2CCCO2)c1C` (stereo unspecified), for which the inhibition is 78.7% (active).

Consider `CSc1nc(N(C)NC(=O)c2cccc(C)c2)c2ccccc2n1`, for which the inhibition was 30.9%.

As to `CCn1c(=O)c(=O)[nH]c2c(=O)oc3ccc(S(=O)(=O)Nc4ccc(OC)cc4)cc3c21`, the inhibition is 69% (active).

For `Cc1ccc(N(C(=O)C(F)(F)F)C(C(=O)NC2CCCCC2)c2ccncc2)cc1C` (stereo unspecified), the inhibition was -20.4%.

As to `CC1Cc2ccccc2N1C(=O)c1cc2sccc2n1Cc1ccccc1` (stereo unspecified), the inhibition was 59.8% (active).

`CS(=O)(=O)N(CC(=O)N1CCCCCC1)c1cccc(Cl)c1Cl`: the inhibition was -24.3%.

On to `Cc1ccc(C(c2sc3nc(C)nn3c2O)N2CCN(c3ccccc3)CC2)cc1` (stereo unspecified), for which the inhibition is -16.6%.

`COc1ccc(CCC(=O)Nc2ccc(Cl)c(S(=O)(=O)N3CCOCC3)c2)cc1OC`: the inhibition is -6.15%.

In the case of `COc1ccc(OC)c(Cc2nnc(CCC(=O)NC3CCCC3)o2)c1`, the inhibition is 0.259%.

For the molecule `CCOCCCNC(=O)C(=O)NCCCOCC`, the inhibition was -28.8%.

Take `CSc1nnc2ccc(-c3ccc(C)cc3)nn12`: the inhibition was 0.671%.

As to `Nc1nc(SCC(=O)NCCN2CCOCC2)nc2sc3c(c12)CCC3`, the inhibition is -29.6%.

In the case of `O=C(COC(=O)c1ccccc1C(=O)N1CCN(c2ccccc2)CC1)NCc1ccccc1`, the inhibition is -7.33%.

Turning to `COc1ccc(C(=O)/C=C/Nc2ccccn2)cc1`, the inhibition is 66% (active).

`O=C1Nc2cc(C(=O)N3CCN(c4ccc(F)cc4)CC3)ccc2NC1CSCc1cccc(F)c1` (stereo unspecified): the inhibition was -17.6%.

For `CC(=O)c1ccc(Oc2cc(C)nc(-n3nc(C)cc3C)n2)cc1`, the inhibition was 63.6% (active).

For `O=C(OCC(=O)N1CCN(C(=O)c2ccco2)CC1)c1c(Cl)cccc1Cl`, the inhibition was -17%.

`COc1cc(OC)cc(C(=O)N[C@H](C(=O)NNC(=O)c2ccc(Br)cc2)C(C)C)c1`: the inhibition was -12.3%.

On to `CCC(C)(O)C(=O)OC1C(=O)OC2CC3C(C)=CC(=O)C(O)C3(C)C3C4(O)OCC23C1C(C)C4O` (stereo unspecified), for which the inhibition is 78.9% (active).

As to `C=CCOc1ccc(/C=C2\SC(=S)N(CCC(=O)O)C2=O)cc1`, the inhibition is 79.7% (active).

Consider `CCN(CCn1cccn1)C(=O)CC1C(=O)NCCN1Cc1cccc(OC)c1OC` (stereo unspecified), for which the inhibition is -9.29%.

Turning to `C/C(=N/NC(=O)CN1CCN(S(=O)(=O)c2ccc(Br)cc2)CC1)c1ccncc1`, the inhibition was -9.51%.

On to `CCCOc1ccccc1C1CC(=O)Nc2cc3c(cc21)OCO3` (stereo unspecified), for which the inhibition was -21.5%.

In the case of `C=C(C)CSc1nc(N)c2c3c(sc2n1)CCC3`, the inhibition was -92.1%.

For the molecule `CC(C)(C)c1nc2ccccc2c(=O)n1N1C(=O)c2ccccc2C1=O`, the inhibition was -7.16%.

In the case of `COc1ccc(C(=O)Nc2cccc(/C=C(/CCC(=O)O)c3nc4ccccc4s3)c2)cc1`, the inhibition was -8.9%.

As to `COc1ccc(C(=O)C2CCCN(C(=O)c3cnsn3)C2)c(C)c1` (stereo unspecified), the inhibition was -10.1%.

Take `COC1C(O)C(C)OC(OC2CCC3(C=O)C(CCC4C3CCC3(C)C(C5=CC(=O)OC5)CCC43O)C2)C1O` (stereo unspecified): the inhibition was 89.8% (active).

For `COc1ccc(Cl)cc1NC(=O)[C@@H]1CCCN1C(=O)c1cccs1`, the inhibition was -9.55%.

Regarding `CC(C)(C)c1ccc(Oc2ccc(N)cc2)cc1`, the inhibition is 64.6% (active).

With `O=C(CSc1ncnc2sccc12)NC1CCS(=O)(=O)C1` (stereo unspecified), the inhibition was -11.1%.

In the case of `COc1ccc(NS(=O)(=O)c2ccc3oc(SCC(N)=O)nc3c2)cc1`, the inhibition is -11.7%.
